Compound activity (PubChem BioAssay)
This is a sample that favours compounds with a hit; in the whole collection about 3.1% have one here.
S16 viability: cytotoxicity in S16 Pmp22-F2sN Schwann cells | S16 Pmp22-F2sN Schwann cells viability, CellTiter-Glo, 24 h | Potency, µM (series often up to 57.5 µM), for inactives: top-dose activity change, negative = cytotoxicity, hits mostly cytotoxic | actives 0.48% (n = 43,000) | AID 1508642; further: nearly all actives have a fitted effect of over 65% in size
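S16 Pmp22-F2sN Schwann cells (500-1,000/well) in phenol-red-free DMEM with 10% FBS received 23 nL compound by pin tool for 24 h at 37 °C. Viability was then read as CellTiter-Glo luminescence after 15 min at room temperature.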
p53null 32C tox: selectivity test: cytotoxicity in p53 null cells, permissive temperature; actives 0.62% (n = 55,000); Potency, µM (titrated, usually from 46.1 µM), for the others: at the top dose activity change, negative = cytotoxicity, actives largely listed as cytotoxic; H1299-neo p53 null cells, ATP luminescence, 24 h, 32C;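 further: 0% = DMSO only and -100% = full killing by 100 µM tamoxifen; nearly all actives have a fitted effect of over 55% in size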
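Cells lacking p53 (H1299-neo) are plated at 600 per well and allowed to settle overnight at 37C. Test compounds (up to 46 uM) are added and held 24 hours at 32C, then ATP is quantified by luminescence.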
mTORC1 inh: mTORC1 pathway inhibition measured by phospho-rpS6; Potency, µM (series often up to 38.3 µM), for inactives: at the highest dose activity change, negative = inhibition, usual class: inhibitors; actives 0.78% (n = 44,000); Tsc2-/- p53-/- MEF, phospho-rpS6 immunofluorescence/PI, 24 h;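 further: plate controls were DMSO for no effect and rapamycin for full effect; nearly all actives have a fitted effect of over 50% in size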
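Readout is phospho-S6 Alexa 488 signal normalized to PI per well, reported as % active cells with thresholds set from rapamycin (7.5 nM) and DMSO controls. Cells: Tsc2-/-, p53-/- MEFs, 24 hrs compound at 37 C; PI cell number serves as viability.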
p53null 39C tox: selectivity test: cytotoxicity in p53 null cells, nonpermissive temperature. Potency, µM (top dose mostly 46.1 µM), inactives show top-dose activity, negative = cell killing, most hits filed as cytotoxic. AID 904. actives 0.97% (n = 55,000). H1299 p53-null (neo) cells, 39C, ATPlite viability, 24 h;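 further: 0% = DMSO only and -100% = full killing by 100 µM tamoxifen; nearly all actives have a fitted effect of over 50% in size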
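Temperature-shift cytotoxicity format: compound titrations on p53-null or A138V-expressing H1299 cells held 24 hr at 39C, cell ATP then measured, AC50 from Hill model.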
PMP22 txn: PMP22 gene transcription modulation | S16 Pmp22-F2sN Schwann cells (luciferase reporters placed in the Pmp22 gene), FLuc/NLuc coincidence luminescence, 24 h | Potency, µM (highest dose often 57.5 µM), without a hit: at the top dose activity change, negative = inhibition, most hits filed as inhibitors | actives 2% (n = 43,000); active means clear falling dose curves in both reporters; inconclusive means both reporters move, but less clearly or upward; inactive means either reporter flat; the % is the NLuc reporter signal
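Schwann cells carrying the coincidence reporter were exposed to library compounds for 24 h at 37C, then lysed and read for FLuc and, after quenching, NLuc luminescence on a CCD imager.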
SKOV3 invasion: blocks SKOV3ip1 adhesion and invasion in omental model; Potency, µM (top dose mostly 45.8 µM), without a hit: top-dose activity change, negative = inhibition, most hits filed as inhibitors; SKOV3ip1-GFP adhesion/invasion on 3D omental model, fluorescence; AID 1963576; actives 0.1% (n = 46,000);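 further: plate controls were DMSO wells for no effect and tomatine positive control wells for full effect; nearly all actives have a fitted effect of over 65% in size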
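A 3D layer of primary human omental fibroblasts, mesothelial cells, fibronectin and collagen I, grown 48 hr, received SKOV3ip1-GFP cells in serum-free medium plus compounds at 0.36-46 umol/L. After 2 hr RT and 16 hr 37 C, fixed adherent GFP cells were counted; normalized to DMSO and tomatine.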
The depositor's hits bear a star; i = inactive; ? = inconclusive; / = no result given; [ ] = remark or other dose. Unless noted, the call rests on the fitted dose curve; in most records, active means well fitted curve in the direction sought with a large enough effect; inconclusive means small, poorly fitted or top-dose-only effect, or another doubt; inactive means no such curve, though single readings can be large; an effect the other way counts as inactive or inconclusive. Unless noted, on the % scale 0 is the no-effect control and ±100 the full control effect; potency means the concentration at half of the fitted maximal effect.

SMILES	S16 viability	p53null 32C tox	mTORC1 inh	p53null 39C tox	PMP22 txn	SKOV3 invasion
Cc1ccc(NC(=O)CSc2nc3n[nH]c(C)c3c(=N)n2-c2cccc(C)c2)cc1	-16%	-19%	-7%	4%	?	i
CC(C)(N)C(=O)N[C@H](COCc1ccccc1)C(=O)N1CCC2(CC1)CN(S(C)(=O)=O)c1ccccc12	/	/	/	/	/	24%
O=C(CSc1nnc(NC(=O)NC2CCCCC2)s1)Nc1ccccc1F	10%	10µM*	1%	?	19%	i
Cc1cccc(-n2cnc3cc(C(=O)NC4CCCCCC4)ccc32)c1	?	44%	9.3µM*	5%	?	-8%
COC(=O)Cc1c(C)nc2nc(-c3ccc(C)cc3)[nH]n2c1=O	0%	10µM*	-11%	?	-5%	-6%
COc1ccc(N2Cc3cccc(C(=O)Nc4ccc(C(C)C)cc4)c3C2=O)cc1	?	?	2%	4µM*	?	i
Cc1cccc(N2CCN(C(=O)c3cnn(-c4cccc(Cl)c4C)c3C3CCNCC3)CC2)c1C	?	11%	16µM*	-27%	?	?
CC(CNC(=O)CCn1c(=O)c2cccn2c2ccc(F)cc21)c1ccccc1 (stereo unspecified)	-1%	12%	-5%	66%	?	5%
O=C(NCc1cccs1)c1ccc(Cn2c(SCc3ccccc3)nc3cccnc32)cc1	6%	?	-1%	?	-23%	-22%
Cc1ccc(C(=O)Nc2onc3c2CCCC3)cc1	-3%	6.3µM*	-8%	5µM*	-5%	-11%
CCc1ccc(NC(=O)c2cc(=O)c3ccc(C)c(C)c3o2)cc1	?	9%	?	1%	16µM*	-19%
CC(C)c1ccc(N2C(=O)CSC23C(=O)N(Cc2ccccc2)c2ccccc23)cc1 (stereo unspecified)	3%	38%	2%	39%	?	i
O=C1CC(c2nc3ccccc3n2CCC2CCCCC2)CN1c1ccccc1Cl (stereo unspecified)	24%	?	-1%	16µM*	1%	6%
Cc1ccccc1NC(=O)c1c(NC(=O)C(F)(F)F)sc2c1CCCCC2	?	?	7%	?	12µM*	i
CN(C)c1ccc(C2Nc3ccc4ccccc4c3C3=C2C(=O)CC(C)(C)C3)cc1Br (stereo unspecified)	/	/	/	/	/	5%
CCc1ccc(NC(=O)C2CCC(CNS(=O)(=O)c3ccc4c(c3)CC(C)N4C(C)=O)CC2)cc1 (stereo unspecified)	-4%	-1%	?	-10%	-24%	5%
CCCCC(C)(C)[C@H](O)C=C[C@H]1[C@H](O)CC(=O)[C@H]1CC=CCCCC(=O)O	/	/	/	/	/	-15%
Cc1nnc(N2CCC(C(=O)NCc3ccc(F)cc3)CC2)c2nn(-c3ccc(Cl)cc3)c(C)c12	-22%	-11%	-8%	-12%	?	?
CC1(C)SCCN(S(=O)(=O)c2ccc(OCC#CCO)cc2)[C@@H]1C(=O)NO	/	/	/	/	/	-6%
NC(=O)NN=Cc1ccc([N+](=O)[O-])o1	/	/	/	/	/	12%
CC1CCN(c2ccc(-c3cccc(NS(=O)(=O)c4ccc(Cl)s4)c3)nn2)CC1	/	6.3µM*	0%	10µM*	/	6%
CCOc1cc(C2c3c(oc4ccccc4c3=O)C(=O)N2Cc2ccccc2Cl)ccc1O (stereo unspecified)	2%	-1%	-6%	-3%	?	-8%
CCCCCCCCCCCCCC(=O)N[C@H](CO)[C@H](O)c1ccc([N+](=O)[O-])cc1	/	/	/	/	/	-2%
